Measured values as given in the supplement of paper PMC10849652.
Targets with a hit are over-represented here; the source holds about 8,800 in all. About 0.5% of all pairs of compound and target were hits.

Tests used:
Experiment in all cases: log2 fold change, soluble protein after heating vs DMSO (PISA); higher = thermal stabilisation; K562 lysate, 10 uM; active = over 0.2 and 3.5 SD of the protein, either way, in both replicates (recomputed)
[1] = compound: C1=CC=C(C=C1)[C@H](COC2=CC3=C(C=C2)NC(=O)N3)NC(=O)C4=CC=CN(C4=O)CC5=CC(=C(C=C5)F)F
Outline: (§1)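 A 30 min treatment with 10 μM compound was applied to crude K562 extract at 1 mg/mL protein in PBS pH 7.4 with 1 mM MgCl2. Heating for 3 min spanned 48°C-58°C, after which aliquots were pooled, adjusted to 0.5% NP-40 at 4°C and spun at 21,000xg for 90 min. TMTpro 16plex LC-MS/MS of the supernatant, with channel sums equalised, gave values recorded as log-two fold change in thermal stability against solvent controls, from duplicates.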

[2] = compound: CC1=C(SC2=C1C(=N[C@H](C3=NN=C(N32)C)CC(=O)N)C4=CC=C(C=C4)Cl)C
Outline: as §1

[3] = compound: CC1=C2C(=CC=C1)N=C(N(C2=O)C3=CC=CC=C3C)CN4C=NC5=C(N=CN=C54)N
Outline: as §1

[4] = compound: Cc1sc2c(c1C)C(c1ccc(Cl)cc1)=N[C@@H](CC(=O)OC(C)(C)C)c1nnc(C)n1-2
Outline: as §1

[5] = compound: c1ccc([C@@H]2C[C@H]2NC2CCNCC2)cc1
Outline: as §1

Measured: log2 fold change

PPP2R3C (UniProt Q969Q6)
inactive: [1] -0.044 | [2] 0.006 | [3] 0.042 | [4] -0.052 | [5] 0.059

PCF11 (UniProt O94913)
Chain of UniProt O94913 (O94913 whole entry, looked up): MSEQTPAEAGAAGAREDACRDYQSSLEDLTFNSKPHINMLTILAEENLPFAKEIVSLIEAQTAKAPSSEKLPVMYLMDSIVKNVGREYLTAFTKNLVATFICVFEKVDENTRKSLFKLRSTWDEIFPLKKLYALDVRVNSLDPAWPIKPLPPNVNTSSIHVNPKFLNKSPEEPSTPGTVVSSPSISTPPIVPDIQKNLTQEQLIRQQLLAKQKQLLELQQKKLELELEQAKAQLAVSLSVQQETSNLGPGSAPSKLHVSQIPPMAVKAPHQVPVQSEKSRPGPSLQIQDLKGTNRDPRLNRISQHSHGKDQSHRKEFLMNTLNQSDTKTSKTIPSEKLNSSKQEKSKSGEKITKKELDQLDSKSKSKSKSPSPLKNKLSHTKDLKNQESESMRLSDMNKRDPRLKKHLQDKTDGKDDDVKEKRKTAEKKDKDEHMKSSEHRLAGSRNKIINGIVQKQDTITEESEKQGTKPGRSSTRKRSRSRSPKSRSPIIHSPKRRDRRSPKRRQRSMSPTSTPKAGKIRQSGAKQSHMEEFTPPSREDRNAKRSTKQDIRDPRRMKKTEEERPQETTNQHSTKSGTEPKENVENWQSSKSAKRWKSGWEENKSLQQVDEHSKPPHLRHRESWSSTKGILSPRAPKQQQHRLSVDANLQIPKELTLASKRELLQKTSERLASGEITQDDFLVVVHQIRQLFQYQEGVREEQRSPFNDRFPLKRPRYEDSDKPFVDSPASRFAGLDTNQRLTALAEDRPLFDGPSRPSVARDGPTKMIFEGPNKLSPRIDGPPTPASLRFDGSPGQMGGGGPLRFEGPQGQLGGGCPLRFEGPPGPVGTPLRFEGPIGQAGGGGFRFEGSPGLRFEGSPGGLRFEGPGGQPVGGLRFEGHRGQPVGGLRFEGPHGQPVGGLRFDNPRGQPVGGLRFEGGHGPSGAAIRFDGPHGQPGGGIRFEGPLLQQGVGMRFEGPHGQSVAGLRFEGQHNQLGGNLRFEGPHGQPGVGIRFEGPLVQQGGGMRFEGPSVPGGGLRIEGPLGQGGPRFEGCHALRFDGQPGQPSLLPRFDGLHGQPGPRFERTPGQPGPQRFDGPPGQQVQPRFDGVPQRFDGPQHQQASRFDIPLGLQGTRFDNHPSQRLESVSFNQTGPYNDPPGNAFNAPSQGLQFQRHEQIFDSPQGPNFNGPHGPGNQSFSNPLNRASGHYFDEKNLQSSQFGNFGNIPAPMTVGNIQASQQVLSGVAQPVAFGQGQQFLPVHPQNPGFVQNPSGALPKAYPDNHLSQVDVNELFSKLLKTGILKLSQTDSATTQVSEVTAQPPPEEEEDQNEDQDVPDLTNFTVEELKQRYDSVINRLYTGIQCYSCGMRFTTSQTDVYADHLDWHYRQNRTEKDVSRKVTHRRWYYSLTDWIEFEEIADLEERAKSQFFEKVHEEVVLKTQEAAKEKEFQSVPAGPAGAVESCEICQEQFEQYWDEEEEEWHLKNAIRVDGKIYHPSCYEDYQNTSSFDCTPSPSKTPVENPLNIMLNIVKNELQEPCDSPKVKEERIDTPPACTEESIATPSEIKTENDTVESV
inactive: [1] -0.135 | [2] 0.018 | [3] 0.022 | [4] 0.008 | [5] 0.079

PTPN6 isoform 4 (UniProt P29350)
Chain of UniProt P29350 (P29350 whole entry, looked up): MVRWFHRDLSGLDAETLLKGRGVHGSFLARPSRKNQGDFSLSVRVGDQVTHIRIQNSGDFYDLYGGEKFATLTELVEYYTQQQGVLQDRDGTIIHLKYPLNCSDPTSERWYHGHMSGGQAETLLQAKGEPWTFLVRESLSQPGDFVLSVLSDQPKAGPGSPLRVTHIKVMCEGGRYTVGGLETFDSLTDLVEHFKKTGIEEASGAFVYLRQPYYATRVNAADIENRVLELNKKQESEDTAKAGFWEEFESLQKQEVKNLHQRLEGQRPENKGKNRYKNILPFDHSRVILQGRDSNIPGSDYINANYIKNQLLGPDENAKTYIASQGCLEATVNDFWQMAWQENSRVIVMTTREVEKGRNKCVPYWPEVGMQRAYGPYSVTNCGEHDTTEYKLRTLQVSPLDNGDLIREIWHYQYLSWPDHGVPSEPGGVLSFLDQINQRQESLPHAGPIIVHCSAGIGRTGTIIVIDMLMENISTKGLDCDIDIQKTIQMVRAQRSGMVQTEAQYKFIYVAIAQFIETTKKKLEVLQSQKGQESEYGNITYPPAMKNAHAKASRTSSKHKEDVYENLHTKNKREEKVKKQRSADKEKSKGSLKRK
inactive: [1] 0.12 | [2] 0.029 | [3] 0.063 | [4] 0.047 | [5] 0.133

PPT2 isoform 3 (UniProt Q9UMR5)
Chain of UniProt Q9UMR5 (Q9UMR5 whole entry, looked up): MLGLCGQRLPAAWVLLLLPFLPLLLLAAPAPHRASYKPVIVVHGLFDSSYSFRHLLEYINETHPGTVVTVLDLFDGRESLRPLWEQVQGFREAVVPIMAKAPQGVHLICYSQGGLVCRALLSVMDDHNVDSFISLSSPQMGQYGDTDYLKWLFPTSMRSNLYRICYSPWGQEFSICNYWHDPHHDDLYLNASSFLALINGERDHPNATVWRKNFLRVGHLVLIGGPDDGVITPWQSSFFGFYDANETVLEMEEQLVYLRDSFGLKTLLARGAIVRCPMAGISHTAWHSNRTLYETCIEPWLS
inactive: [1] 0.01 | [2] -0.03 | [3] -0.046 | [4] -0.048 | [5] -0.08

PHKA2 (UniProt P46019)
Chain of UniProt P46019 (P46019 whole entry, looked up): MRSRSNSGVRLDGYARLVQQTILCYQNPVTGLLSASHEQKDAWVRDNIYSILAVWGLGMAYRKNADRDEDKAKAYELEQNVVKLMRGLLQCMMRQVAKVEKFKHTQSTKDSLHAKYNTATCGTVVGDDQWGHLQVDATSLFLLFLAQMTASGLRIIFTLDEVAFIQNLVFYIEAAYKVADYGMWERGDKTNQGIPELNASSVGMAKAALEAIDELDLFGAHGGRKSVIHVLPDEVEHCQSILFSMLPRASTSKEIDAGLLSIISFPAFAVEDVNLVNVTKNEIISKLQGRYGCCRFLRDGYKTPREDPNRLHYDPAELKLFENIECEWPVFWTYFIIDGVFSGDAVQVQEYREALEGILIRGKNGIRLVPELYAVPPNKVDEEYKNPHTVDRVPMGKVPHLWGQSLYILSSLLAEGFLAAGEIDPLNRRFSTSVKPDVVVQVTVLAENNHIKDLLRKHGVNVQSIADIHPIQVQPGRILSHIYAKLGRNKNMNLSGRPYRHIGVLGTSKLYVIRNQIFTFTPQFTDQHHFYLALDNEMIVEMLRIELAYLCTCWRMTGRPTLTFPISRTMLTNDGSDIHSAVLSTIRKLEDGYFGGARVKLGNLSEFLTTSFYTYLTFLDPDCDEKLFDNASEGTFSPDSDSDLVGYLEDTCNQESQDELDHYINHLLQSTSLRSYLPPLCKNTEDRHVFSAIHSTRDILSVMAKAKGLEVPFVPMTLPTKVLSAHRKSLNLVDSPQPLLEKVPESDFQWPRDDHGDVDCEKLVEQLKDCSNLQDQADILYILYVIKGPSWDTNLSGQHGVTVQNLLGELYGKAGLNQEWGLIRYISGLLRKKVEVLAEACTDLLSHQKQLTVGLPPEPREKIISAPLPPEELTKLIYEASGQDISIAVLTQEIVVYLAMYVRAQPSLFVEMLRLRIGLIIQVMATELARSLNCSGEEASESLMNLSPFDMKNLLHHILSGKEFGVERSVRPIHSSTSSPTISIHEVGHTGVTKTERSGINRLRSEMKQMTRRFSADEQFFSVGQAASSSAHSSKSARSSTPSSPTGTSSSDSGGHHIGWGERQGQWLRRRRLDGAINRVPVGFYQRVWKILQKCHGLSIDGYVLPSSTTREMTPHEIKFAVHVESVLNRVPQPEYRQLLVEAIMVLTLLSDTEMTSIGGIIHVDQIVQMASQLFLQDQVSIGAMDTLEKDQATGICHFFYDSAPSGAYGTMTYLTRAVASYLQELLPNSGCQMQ
inactive: [1] -0.111 | [2] 0.028 | [3] 0.052 | [4] 0.021 | [5] 0.038

PPP1R14C (UniProt Q8TAE6)
Chain of UniProt Q8TAE6 (Q8TAE6 whole entry, looked up): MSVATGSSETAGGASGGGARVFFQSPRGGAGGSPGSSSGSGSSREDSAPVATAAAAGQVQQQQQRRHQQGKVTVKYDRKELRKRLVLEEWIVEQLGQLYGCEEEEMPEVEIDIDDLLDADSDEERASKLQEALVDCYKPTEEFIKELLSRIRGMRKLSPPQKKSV
inactive: [1] -0.019 | [2] 0.024 | [3] 0.051 | [4] -0.078 | [5] -0.147

PRPF6 (UniProt O94906)
Chain of UniProt O94906 (O94906 whole entry, looked up): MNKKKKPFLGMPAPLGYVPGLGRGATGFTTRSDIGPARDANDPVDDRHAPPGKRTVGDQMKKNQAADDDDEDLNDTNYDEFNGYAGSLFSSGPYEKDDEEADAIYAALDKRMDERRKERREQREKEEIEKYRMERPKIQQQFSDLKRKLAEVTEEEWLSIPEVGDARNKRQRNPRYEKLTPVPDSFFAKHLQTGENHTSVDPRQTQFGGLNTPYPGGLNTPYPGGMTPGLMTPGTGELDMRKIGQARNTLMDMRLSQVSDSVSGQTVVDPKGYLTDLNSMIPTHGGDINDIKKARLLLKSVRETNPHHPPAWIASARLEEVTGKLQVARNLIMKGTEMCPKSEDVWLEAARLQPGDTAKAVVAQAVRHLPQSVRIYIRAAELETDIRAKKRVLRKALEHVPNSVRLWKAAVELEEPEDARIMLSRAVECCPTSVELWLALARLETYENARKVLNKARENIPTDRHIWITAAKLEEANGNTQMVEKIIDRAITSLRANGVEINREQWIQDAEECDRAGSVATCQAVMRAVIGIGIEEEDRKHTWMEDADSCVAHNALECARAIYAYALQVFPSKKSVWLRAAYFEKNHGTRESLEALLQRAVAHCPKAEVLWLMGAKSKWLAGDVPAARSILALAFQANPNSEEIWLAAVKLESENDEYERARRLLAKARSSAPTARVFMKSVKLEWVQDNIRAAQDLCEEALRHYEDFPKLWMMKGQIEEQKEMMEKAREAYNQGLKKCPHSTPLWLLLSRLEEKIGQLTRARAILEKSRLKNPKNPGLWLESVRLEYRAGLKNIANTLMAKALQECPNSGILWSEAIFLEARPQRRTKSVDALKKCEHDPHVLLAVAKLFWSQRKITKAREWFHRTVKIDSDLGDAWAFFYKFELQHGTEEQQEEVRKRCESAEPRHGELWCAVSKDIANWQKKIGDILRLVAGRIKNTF
inactive: [1] -0.006 | [2] 0.015 | [3] -0.012 | [4] -0.01 | [5] 0.04

PPP3CA isoform 2 (UniProt Q08209)
inactive: [1] -0.026 | [2] -0.115 | [3] -0.017 | [4] 0.004 | [5] 0.043

PDCD6IP isoform 2 (UniProt Q8WUM4)
inactive: [1] -0.019 | [2] -0.004 | [3] 0.018 | [4] 0.02 | [5] 0.056
